Test results as given in ChEMBL document CHEMBL4513216, “Probing the Open Global Health Chemical Diversity Library for Multistage-Active Starting Points for Next-Generation Antimalarials” (ACS Infect Dis, 2020).
Screen size: about 68,000 compounds; about 2,700 (4%) showed an effect of 50% or more. This excerpt belongs to a sample that is enriched for strong results.

Each molecule was assayed on Plasmodium berghei (assay: Screen against P. berghei liver stage (PbLuc), transformed with Luciferase, at 2uM). Settings: tested at 2 uM.
Type: functional, HepG2
`Cc1nc(CCN)cc(N(C)Cc2nc3ccc(F)cc3[nH]2)n1` gave an INHIBITION of -3.87%. Molecule `CCCC(=O)N(Cc1ccncc1)C(C)CC` (stereo not given) has an INHIBITION of 52.98%. In the case of `COc1ccccc1CN1C[C@@H](F)[C@@H](OCc2nc3cnccc3[nH]2)C1`, the INHIBITION was 14.89%. Work on `CCN1CC2(CCC1=O)CCN(Cc1cscn1)CC2` yielded an INHIBITION of 50.32%. For `CC1CN(c2ncnc3sccc23)CCN1c1nccs1` (stereo not given), the INHIBITION was 38.01%. For `CC(Cc1ccccc1Cl)NC(=O)Nc1cnn(CC(N)=O)c1` (stereo not given), the INHIBITION was -7.81%. For `CC[C@H]1N(CC2CCC2)CCC[C@]12CCC(=O)N2Cc1ccncc1`, the INHIBITION was 65.54%. Work on `Cc1ccc(N(C)CC(O)COCc2ccccc2F)c(C)c1` (stereo not given) yielded an INHIBITION of 25.92%. For `COc1cc(S(=O)(=O)N2CCc3ccccc32)cc(C(=O)O)c1OC`, the INHIBITION was 12.65%. `c1cncc(-c2ccc3c(c2)C2(CC3)CCN(c3nncs3)CC2)c1` was tested, and the INHIBITION was 12.3%. `CC(=O)N1CCC2(CC1)C(=O)N(CC1CC1)c1ccccc12` showed an INHIBITION of 24.15%. `COCCN1CCN(c2ccc(CN(C)C)cn2)CC1` was tested, and the INHIBITION was -0.85%. Work on `O=C(O)[C@]12CCCN(CC3CCOC3)C[C@H]1CN(c1ncccn1)C2` (stereo not given in full) yielded an INHIBITION of 13.16%. In the case of `CCc1ccccc1OCC(=O)N1CCOCC1c1ncon1` (stereo not given), the INHIBITION was 53.58%. With `Clc1cc(N2CCC(N3CCCC3)CC2)nc2[nH]ccc12` the INHIBITION was 25.13%. In the case of `COc1cccc(-c2n[nH]cc2C(=O)NC(C)c2nc(C(C)C)no2)c1` (stereo not given), the INHIBITION was 33.9%. Work on `COc1ccc(OC2CCN(C(=O)c3ccc(C)[nH]c3=O)CC2)cc1` yielded an INHIBITION of 11.95%. With `CS(=O)(=O)N1CCO[C@@H]2CN(C(=O)COC3CCCC3)C[C@@H]2C1` the INHIBITION was 17.4%. `COCCN1CCC2(CC1)CC(NC(=O)CN(C)C)c1ccccc1O2` (stereo not given) gave an INHIBITION of 48.52%. `O=C(Nc1ccc(N2CCCCC2)nc1)N1CCc2sccc2C1` gave an INHIBITION of -4.09%. With `CCc1cc(NCCN2CCNC2=O)n2nc(C)c(C)c2n1` the INHIBITION was -35.07%. `CN(C)C(=O)N1CC(C(=O)NCC2CC2)C2(CCOCC2)C1` (stereo not given) showed an INHIBITION of 55.92%. Work on `Cc1cc2c(N)nc(=O)n(CC(=O)Nc3cccc(Cl)c3)c2s1` yielded an INHIBITION of 6.05%. Work on `N#Cc1c(Cl)nsc1NCc1cccnc1OC1CCCC1` yielded an INHIBITION of -59.9%. For `CN(Cc1ccc(F)cc1C#N)CC(F)(F)F`, the INHIBITION was 4.12%. `COc1ccc(CC(=O)N2CCC(c3nnc4n3CCC4)CC2)cc1F` gave an INHIBITION of -25.23%. `NC(=O)CCn1cc(CNCCCc2ccccc2O)c2ccccc21` gave an INHIBITION of 57.34%. `Cc1cc(C(=O)N(C)Cc2cccs2)nc(N2CCOCC2)n1` gave an INHIBITION of -3.54%. For `CSCC(C)(O)CNS(=O)(=O)c1ccc(F)cc1` (stereo not given), the INHIBITION was -40%. With `O=C(C1COc2ccccc2C1)N(CCO)Cc1ccccc1` (stereo not given) the INHIBITION was -49.31%. In the case of `CCCSCC(=O)N1C[C@H]2CC[C@@H](C1)N(Cc1ccccn1)C2=O`, the INHIBITION was 60.9%. `O=C1NC2(CCN(CC3CC3)CC2)CC1c1ccccc1` (stereo not given) showed an INHIBITION of 11.18%. For `Cc1ccc(-c2ncc(C(=O)N3CCCC(CCN)C3)c(O)n2)cc1` (stereo not given), the INHIBITION was 41.07%. For `Cc1ccc2c(ccn2CCC(=O)O)c1`, the INHIBITION was -7.01%. Work on `Cc1noc(C(C)N2CCN(c3ccc(C#N)cn3)CC2)n1` (stereo not given) yielded an INHIBITION of 25.35%. `COCCNC(=O)[C@H]1C[C@@H]2CCN(c3nncs3)C[C@H]2O1` gave an INHIBITION of 21.08%. Work on `Cc1nn(C)c(Cl)c1C1CCCN1C(=O)c1cc[nH]n1` (stereo not given) yielded an INHIBITION of 47.57%. In the case of `Nc1c(N2CCOCC2)ncnc1N1CCOCC1`, the INHIBITION was -18.65%. With `CSCCCNC(=O)C1CCC(=O)N(C2CCCC2)C1` (stereo not given) the INHIBITION was 56.49%. Molecule `O=C(Cc1ccc(O)c(F)c1)N1CCN(CC2CC2)[C@@H]2CS(=O)(=O)C[C@@H]21` has an INHIBITION of 30.42%. Work on `Cc1cnc(CN(C)C(=O)C23CNCC2CNC3)[nH]1` (stereo not given) yielded an INHIBITION of -16.03%. `CS(=O)(=O)NCCCN1CCCC1c1cccc(Br)c1` (stereo not given) gave an INHIBITION of -8.52%. Molecule `c1cc(CN2CCC3(CC2)COC(COCC2CC2)C3)cs1` (stereo not given) has an INHIBITION of -9.14%. With `CC(C)Cc1noc(-c2ccc(NCc3noc(C(C)C)n3)nc2)n1` the INHIBITION was 42.17%. In the case of `CC1(C)CNC(=O)CN(C(=O)Cc2ccccc2)C1`, the INHIBITION was 30.56%. With `COCC(=O)N1CCC2(C1)c1ccccc1S(=O)(=O)N2CC1CC1` (stereo not given) the INHIBITION was -11.81%. `O=C(c1ccnn1COc1ccc(Cl)cc1)N1CCOCC1` showed an INHIBITION of 8.56%. For `CCc1ccc(C(=O)N2C[C@@H]3COC[C@@H](C(=O)NC)[C@@H]3C2)cc1`, the INHIBITION was -10.98%. `O=C(Cc1csc(-c2ccco2)n1)N1CCSCC1` was tested, and the INHIBITION was 50.76%. In the case of `O=C(c1cccn1Cc1cccs1)N1CCSCC1`, the INHIBITION was 69.49%. `Cc1cnn(CC(C)NCc2ccccc2OCc2cccnc2)c1` (stereo not given) showed an INHIBITION of 50.05%. `CC(C)C(CNCc1cccc2c1OCO2)N1CCOCC1` (stereo not given) was tested, and the INHIBITION was 21.72%. For `COc1ccc(C2=CCN(C(=O)C3CCN(C)C(=O)C3)CC2)cc1` (stereo not given), the INHIBITION was 17.39%. `Cc1ccc(-c2n[nH]cc2CNCCn2cccn2)o1` showed an INHIBITION of 7.85%. With `CS(=O)(=O)N1CCC2(CC1)COC(COc1ccccn1)C2` (stereo not given) the INHIBITION was 46.32%. In the case of `CCNc1nc2cn(-c3ccc(C)c(C)c3)c(=O)c-2c[nH]1`, the INHIBITION was -5.34%. Work on `Cc1nnc(CN(Cc2ccc3c(c2)OCO3)C2CCC(C)CC2)o1` (stereo not given) yielded an INHIBITION of -37.84%. In the case of `CC[C@H]1CN2CC[C@H]1C[C@@H]2CNC(=O)c1ccco1`, the INHIBITION was 9.42%. With `COc1ncc(C(F)(F)F)c(C(=O)O)c1Cl` the INHIBITION was 30.38%. Work on `COc1ccc(F)cc1CN(CC(N)=O)C(C)C` yielded an INHIBITION of -21.69%. `COCc1nnc(C(=O)N(C)Cc2cnc3ccccn23)o1` gave an INHIBITION of 80.13%. For `CCn1ccc(CNC(=O)c2cc(OC)cc(OC)c2)n1`, the INHIBITION was 65.06%. `COCCN1C(=O)CCC12CCC(NCc1nccs1)CC2` (stereo not given) gave an INHIBITION of 75.66%. Molecule `Cc1ccccc1CCCN1CCS(=O)(=O)CC1C` (stereo not given) has an INHIBITION of -31.95%. In the case of `CCCn1cnc2c1CN(S(=O)(=O)c1ccc(F)cc1)[C@H](C(=O)OC)C2`, the INHIBITION was 46.32%. With `CCC1=N[C@@]2(CC[C@@H]3CN(S(=O)(=O)CC(C)C)C[C@@H]32)C(=O)N1CC` the INHIBITION was 47.53%. `CC(=O)N(C)CC(=O)NC(C)c1ccc(OCCC(C)C)cc1` (stereo not given) was tested, and the INHIBITION was 29.41%. `COc1ccc2c(c1)C1(CCN(Cc3cccnc3)CC1)N(C)CC2` was tested, and the INHIBITION was 64.92%. In the case of `Cc1cccc(CN2CCC3(CCCN(C(=O)N(C)C)C3)C2=O)n1` (stereo not given), the INHIBITION was 51.81%. For `CN1C[C@@H](NC(=O)c2ccccc2)C[C@H]1c1nc(-c2cnccn2)no1`, the INHIBITION was 23.26%. `CCC1CN(CCC(=O)N(C)C)CCN1CCOC` (stereo not given) was tested, and the INHIBITION was -7.41%. With `c1cnc(-c2noc(C3CN(Cc4ccc5c(c4)CCO5)C3)n2)nc1` the INHIBITION was -17.26%. For `CCS(=O)(=O)N(C)c1ccc(C(=O)N2CCCC(C)C2)cc1` (stereo not given), the INHIBITION was 62.77%. `Cc1nc(N2CCN(S(C)(=O)=O)CC2)cc(-n2cnc(C)c2C)n1` was tested, and the INHIBITION was 43.32%. `Cc1nc(C)n(CC2CN(S(C)(=O)=O)Cc3nccn3C2)n1` (stereo not given) gave an INHIBITION of 26.66%. In the case of `COCC1CN(Cc2ccoc2)Cc2nn(C)cc21` (stereo not given), the INHIBITION was 17.69%. For `NC(=O)CN1CC2(CCC1=O)CCN(Cc1cc(F)ccc1Cl)CC2`, the INHIBITION was 23.7%. `O=C(c1cc2c(s1)CCC2)N1CCN(c2cnccn2)CC1` gave an INHIBITION of -32.45%. In the case of `Cc1noc(C)c1C(=O)N1CCCCC1c1cc(C)n2ccnc2n1` (stereo not given), the INHIBITION was 36.98%. With `Cc1ocnc1C(=O)N1CCN(CCOc2ccccc2)CC1` the INHIBITION was 41.86%. With `COc1ccc(C(=O)C2CCCN(Cc3cc(C)n[nH]3)C2)c(OC)c1` (stereo not given) the INHIBITION was 15.08%. For `COCCN1C[C@@H]2CC[C@H]1CN(Cc1cc(=O)c3cc(C)ccc3[nH]1)C2`, the INHIBITION was -23.58%. `O=C(O)c1ccn(-c2cccc(NC(=O)c3ccccc3Cl)c2)n1` showed an INHIBITION of 23.43%. With `CCc1nc(CN2CCCN(C(=O)c3cc(C)on3)CC2)cs1` the INHIBITION was -24.11%. In the case of `O=C(NCc1cccnc1)c1cn(CCc2ccccc2)nn1`, the INHIBITION was 17.19%. Molecule `CCN(CC1CCOC1)C(=O)c1ccn(-c2ccc(OC)cc2)n1` (stereo not given) has an INHIBITION of -8.85%. `N#Cc1cccnc1N1CCN(C(=O)CCC(=O)c2cccs2)CC1` gave an INHIBITION of 53.81%. Work on `COc1ccc(CN2CCc3ncnc(OC(C)C)c3CC2)cc1` yielded an INHIBITION of 10.69%. `COc1ncccc1CN1CCn2c(Cn3cncn3)cnc2C1` was tested, and the INHIBITION was -47.72%. `Cn1ccnc1CN1CCC2(CC1)CCN(Cc1ccoc1)C2` showed an INHIBITION of -78.53%. `O=C(CN1C(=O)CCNC1=O)N1CCC2(CCc3ccccc32)CC1` gave an INHIBITION of 12.3%. `O=C1NCCCCC1NC(=O)N1CCCc2ccccc21` (stereo not given) was tested, and the INHIBITION was 12.66%. Molecule `Cn1c(C2CC2)nc2c1CCN(CC(=O)Nc1nncs1)C2` has an INHIBITION of 22.51%. In the case of `COc1ccc(OC)c(-c2nc(CN(C)Cc3nncn3C)c(C)o2)c1`, the INHIBITION was -5.6%. Work on `CCc1cc(NCCN2CCNC2=O)n2nccc2n1` yielded an INHIBITION of 25.69%. `NC(=O)c1cc2c(nc1N)CCN(C(=O)C1CCCCC1)C2` was tested, and the INHIBITION was 6.97%. `Cc1ccc(NC2CCN(C(=O)Cc3ccc(C)s3)CC2)nn1` gave an INHIBITION of -19.35%. In the case of `Cc1cnn(CC2CN(c3ccc(C#N)cn3)CCO2)c1` (stereo not given), the INHIBITION was -11.2%. For `Cn1ccnc1CN1CCC2(CC1)CC(N1CCCC1)c1ccccc12` (stereo not given), the INHIBITION was -11.26%. Molecule `COC(=O)c1cccc(S(=O)(=O)NC(=O)c2ccccc2F)c1` has an INHIBITION of 0%. With `O=C(CN1C[C@@H]2CC[C@H]1CN(Cc1ccccn1)C2)NCc1cccs1` the INHIBITION was 52.98%. `CN1CCCC2(CC1)CCN(C(=O)CCc1ccccc1O)CC2` gave an INHIBITION of 48.21%. `O=C1C[C@H]2[C@@H](CCN2C(=O)Cc2ccsc2)N1Cc1cccnc1` gave an INHIBITION of 52.91%. `CCC(O)CN1CCN(C(=O)C2(c3ccc(C)c(OC)c3)CC2)CC1` (stereo not given) was tested, and the INHIBITION was -10.44%. `CC(C)CNC(=O)Nc1ccc(CN2CCOC2=O)cc1` showed an INHIBITION of -15.92%.
